Test results taken from PubChem BioAssay (NCATS).
Inconclusive results are not listed. A call without a number means that no potency is given here. Calls of active or inactive are those of the source. The call rests on the fitted dose curve; in most records, active means well fitted curve in the direction sought with a large enough effect; inconclusive means small, poorly fitted or top-dose-only effect, or another doubt; inactive means no such curve, though single readings can be large; an effect the other way counts as inactive or inconclusive.

Legend:
ATS95 = test: qHTS profiling for inhibitors of Plasmodium falciparum proliferation (AID 504749); further: nearly all actives have a fitted effect of over 60% in size; further: potency means the concentration at half of the fitted maximal effect; details: P. falciparum in erythrocytes, SYBR Green DNA, 72 h; series mostly up to 28.7 µM
How it was run: (§1)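 Infected RBCs, 0.3% parasitemia/2.5% Hct final; cpd 72 h, 37 C, 5% CO2; lysis buffer with saponin/triton/SYBR Green I, o/n RT dark; FI 485/535; norm. to artemisinin (0.29 uM) and DMSO.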

CP201 = test: as above; details: P. falciparum in erythrocytes, SYBR Green DNA, 72 h; series mostly up to 28.7 µM
How it was run: as §1

CP215 = test: as above; details: P. falciparum in erythrocytes, SYBR Green DNA, 72 h; series mostly up to 28.7 µM
How it was run: as §1

CP262 = test: as above; details: P. falciparum in erythrocytes, SYBR Green DNA, 72 h; series mostly up to 28.7 µM
How it was run: as §1

CP266 = test: as above; details: P. falciparum in erythrocytes, SYBR Green DNA, 72 h; series mostly up to 28.7 µM
How it was run: as §1

CP268 = test: as above; details: P. falciparum in erythrocytes, SYBR Green DNA, 72 h; series mostly up to 28.7 µM
How it was run: as §1

CP269 = test: as above; details: P. falciparum in erythrocytes, SYBR Green DNA, 72 h; series mostly up to 28.7 µM
How it was run: as §1

CP291 = test: as above; details: P. falciparum in erythrocytes, SYBR Green DNA, 72 h; series mostly up to 28.7 µM
How it was run: as §1

CP297 = test: as above; details: P. falciparum in erythrocytes, SYBR Green DNA, 72 h; series mostly up to 28.7 µM
How it was run: as §1

CP305 = test: as above; details: P. falciparum in erythrocytes, SYBR Green DNA, 72 h; series mostly up to 28.7 µM
How it was run: as §1

CP315 = test: as above; details: P. falciparum in erythrocytes, SYBR Green DNA, 72 h; series mostly up to 28.7 µM
How it was run: as §1

CP325 = test: as above; details: P. falciparum in erythrocytes, SYBR Green DNA, 72 h; series mostly up to 28.7 µM
How it was run: as §1

DIV17 = test: as above; details: P. falciparum in erythrocytes, SYBR Green DNA, 72 h; series mostly up to 28.7 µM
How it was run: as §1

FAB9 = test: as above; details: P. falciparum in erythrocytes, SYBR Green DNA, 72 h; series mostly up to 28.7 µM
How it was run: as §1

JCK = test: as above; details: P. falciparum in erythrocytes, SYBR Green DNA, 72 h; series mostly up to 28.7 µM
How it was run: as §1

P94_40 = test: as above; details: P. falciparum in erythrocytes, SYBR Green DNA, 72 h; series mostly up to 28.7 µM
How it was run: as §1

PAD = test: as above; details: P. falciparum in erythrocytes, SYBR Green DNA, 72 h; series mostly up to 28.7 µM
How it was run: as §1

TAB109 = test: as above; details: P. falciparum in erythrocytes, SYBR Green DNA, 72 h; series mostly up to 28.7 µM
How it was run: as §1

[1] = S16 Schwann cell viability assay (CellTiter-Glo assay) (AID 624031);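 further: cellular ATP luminescence as a viability measure; nearly all actives have a fitted effect of over 70% in size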
How it was run: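 Native S16 rat Schwann cells, 500-750 cells/well in DMEM with 10% FBS, dosed with compound after overnight culture and incubated 24h at 37 degree Celsius/5% CO2. Viability by CellTiter-Glo luminescence; % activity normalized to no-cell wells and DMSO-treated cells.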

GB4 = test: qHTS profiling for inhibitors of Plasmodium falciparum proliferation (AID 504749); further: nearly all actives have a fitted effect of over 60% in size; further: potency means the concentration at half of the fitted maximal effect; details: P. falciparum in erythrocytes, SYBR Green DNA, 72 h; series mostly up to 28.7 µM
How it was run: as §1

For `COc1cccc2c1C(=O)c1c(O)c3c(c(O)c1C2=O)C[C@](O)(C(=O)CO)C[C@@H]3O[C@H]1C[C@H](N)[C@@H](O)[C@H](C)O1`, the Potency (ATS95) was “inactive”, the Potency (CP201) was “inactive” and the Potency (CP215) was “inactive”. For the same compound, the Potency (CP262) was “inactive”, the Potency (CP266) was “inactive” and the Potency (CP268) was “inactive”. For the same compound, the Potency (CP269) was “inactive”, the Potency (CP291) was “inactive” and the Potency (CP297) was “inactive”. For the same compound, the Potency (CP305) was “inactive”, the Potency (CP315) was “inactive” and the Potency (CP325) was “inactive”. For the same compound, the Potency (DIV17) was “inactive”, the Potency (FAB9) was “inactive” and the Potency (JCK) was “inactive”. For the same compound, the Potency (P94_40) was “inactive”, the Potency (PAD) was “inactive” and the Potency (TAB109) was “inactive”.
For `CC(C)(C)c1ccc(CN2CCN([C@H](c3ccccc3)c3ccc(Cl)cc3)CC2)cc1`, the Potency [1] was “inactive”, the Potency (GB4) was 15.1 µM (active) and the Potency (P94_40) was 7.94 µM (active).
With `O=C(O)[C@@H](O)[C@@H](O)[C@H](O)C(=O)CO` the Potency [1] was “inactive”, the Potency (ATS95) was “inactive” and the Potency (CP201) was “inactive”. The Potency (CP215) was “inactive”, the Potency (CP262) was “inactive” and the Potency (CP266) was “inactive”. The Potency (CP268) was “inactive”, the Potency (CP269) was “inactive” and the Potency (CP291) was “inactive”. The Potency (CP297) was “inactive”, the Potency (CP305) was “inactive” and the Potency (CP325) was “inactive”. The Potency (DIV17) was “inactive”, the Potency (FAB9) was “inactive” and the Potency (GB4) was “inactive”. The Potency (JCK) was “inactive”, the Potency (P94_40) was “inactive” and the Potency (PAD) was “inactive”. The Potency (TAB109) was “inactive”.
In the case of `C[C@H](CCC(=O)O)[C@H]1CC[C@@H]2[C@H]3[C@@H](C[C@@H](O)[C@]21C)[C@]1(C)CC[C@H](O)C[C@@H]1C[C@@H]3O`, the Potency [1] is reported as “inactive”, the Potency (CP201) is reported as “inactive” and the Potency (CP262) is reported as “inactive”. The Potency (CP266) was “inactive”, the Potency (CP268) was “inactive” and the Potency (CP269) was “inactive”. The Potency (CP291) was “inactive”, the Potency (CP297) was “inactive” and the Potency (CP305) was “inactive”. For the same compound, the Potency (CP315) was “inactive”, the Potency (CP325) was “inactive” and the Potency (DIV17) was “inactive”. For the same compound, the Potency (FAB9) was “inactive”, the Potency (JCK) was “inactive” and the Potency (PAD) was “inactive”. The Potency (TAB109) was “inactive”.
For `CC1(C)S[C@@H]2[C@H](NC(=O)Cc3ccccc3)C(=O)N2[C@@H]1C(=O)O`, the Potency [1] was “inactive”, the Potency (ATS95) was “inactive” and the Potency (CP201) was “inactive”. The Potency (CP215) was “inactive”, the Potency (CP262) was “inactive” and the Potency (CP266) was “inactive”. For the same compound, the Potency (CP268) was “inactive”, the Potency (CP269) was “inactive” and the Potency (CP291) was “inactive”. The Potency (CP297) was “inactive”, the Potency (CP305) was “inactive” and the Potency (CP315) was “inactive”. The Potency (CP325) was “inactive”, the Potency (DIV17) was “inactive” and the Potency (FAB9) was “inactive”. The Potency (GB4) was “inactive”, the Potency (JCK) was “inactive” and the Potency (P94_40) was “inactive”. For the same compound, the Potency (PAD) was “inactive” and the Potency (TAB109) was “inactive”.
